Screens from PubChem BioAssay.
Most compounds without a hit are left out; they make up all but 8.1% or so of the library.
Epigenetic reg: epigenetic control regulation, reporter derepression; 280,000 tested, 0.2% active; AID 1865; murine LDR cells, GFP reporter derepression, 30 h; Potency, µM (series often up to 53.9 µM), for the others: at the top dose GFP activation, usual class: activators; note: % of control where 0% means no effect; nearly all actives have a fitted effect of over 60% in size
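Murine LDR cells bearing a silenced CMV-driven GFP reporter were exposed to compound for 30 h at 37 C. After PBS washes, GFP-positive cells (20-120 um objects) counted by laser-scanning microplate cytometry.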
PINK1 modulator: PINK1 expression modulation; PINK1 immunofluorescence, high-content cytometry, 24 h; Potency, µM (top dose mostly 76.6 µM), for inactives: top-dose activation (PINK1 increase), hits mostly activators; 410,000 tested, 0.2% active; AID 624263; active = well fitted activation curve with a large enough effect; inconclusive = small, poorly fitted or top-dose-only effect; cell line not stated here; note: % of control where 0% means no effect; nearly all actives have a fitted effect of over 65% in size
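PINK1 protein level read as immunofluorescence by microplate cytometer in a fixed, stained stable cell line after 24 h exposure to five compound concentrations, with CCCP as control.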
ClpP mod: qHTS Assay for Activators of ClpP; ATP-dependent Clp protease proteolytic subunit (Bacillus subtilis (strain 168)), P80244; purified B. subtilis ClpP, FRET peptide cleavage, 20 min; Potency, µM (top dose mostly 57.5 µM), without a hit: at the highest dose activity change, negative = active; 340,000 tested, 1.9% active; AID 651965, 2013; active = well fitted falling curve with a large enough effect; inconclusive = small, poorly fitted or top-dose-only effect; inactive = no such curve, though single readings can be large or run the other way; note: the source files actives as falling curves though it sought activators and does not explain the sign; nearly all actives have a fitted effect of over 65% in size
Target sequence (P80244 whole entry, looked up): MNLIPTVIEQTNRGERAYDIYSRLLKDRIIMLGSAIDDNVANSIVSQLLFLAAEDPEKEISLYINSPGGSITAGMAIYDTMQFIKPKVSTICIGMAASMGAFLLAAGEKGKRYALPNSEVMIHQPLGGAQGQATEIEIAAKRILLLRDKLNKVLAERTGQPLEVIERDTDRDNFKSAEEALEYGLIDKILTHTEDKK
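FRET quenching reversal measured ClpP activation: 10 microg/mL B. subtilis ClpP at pH 8 with the FRET-FV decapeptide, read at 430 nm after 320 nm excitation. The 20-min minus 0-min signal was scaled between DMSO/no-enzyme wells and ADEP (5.8 microM final).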
Sfp inh: blocks B. subtilis Sfp PPTase activity; Q9F4F7; Biochemical Sfp PPTase activity, qHTS; Potency, µM, without a hit: largest response in the series, negative = inhibition, usual class: inhibitors; 310,000 tested, 3.5% active;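 note: the enzyme is Sfp with the accession as filed and its product quenches rhodamine fluorescence; 0% = enzyme reaction without inhibitor and -100% = no enzyme wells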
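Buffer: 50 mM Hepes-Na pH 7.6, 10 mM MgCl2, 0.01% Nonidet P-40, 0.01% BSA. Enzyme 15 nM, pre-exposed to compound 15 min; substrates then added and fluorescence change tracked over 30 min.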
RORgamma inh: blocks mouse ROR gamma transcriptional activity | 310,000 tested, 5.4% active | Drosophila S2 Gal4-RORgamma UAS-luciferase reporter, 20 h | Potency, µM (series often up to 53.6 µM), without a hit: at the highest dose activity change, negative = inhibition, hits mostly inhibitors | P51450; note: % is set by controls: 0 for no effect and ±100 for the full control effect; nearly all actives have a fitted effect of over 60% in size
Target sequence (P51450 whole entry, looked up, the tested form may be a part): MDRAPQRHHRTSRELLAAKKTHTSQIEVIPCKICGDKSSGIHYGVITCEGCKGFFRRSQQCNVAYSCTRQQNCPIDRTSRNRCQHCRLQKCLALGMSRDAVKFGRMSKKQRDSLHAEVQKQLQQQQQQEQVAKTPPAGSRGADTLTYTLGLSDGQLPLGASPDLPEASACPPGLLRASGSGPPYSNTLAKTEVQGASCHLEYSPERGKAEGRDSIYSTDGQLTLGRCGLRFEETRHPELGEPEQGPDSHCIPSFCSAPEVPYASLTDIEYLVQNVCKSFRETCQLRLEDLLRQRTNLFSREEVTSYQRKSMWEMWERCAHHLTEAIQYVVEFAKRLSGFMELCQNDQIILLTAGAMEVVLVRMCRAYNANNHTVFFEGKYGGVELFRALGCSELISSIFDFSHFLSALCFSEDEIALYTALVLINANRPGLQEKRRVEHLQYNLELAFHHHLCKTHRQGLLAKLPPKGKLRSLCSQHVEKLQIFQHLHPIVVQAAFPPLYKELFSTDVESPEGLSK
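Luminescence from a UAS-regulated Photinus luciferase reporter in stably transfected Drosophila Schneider cells is measured; decreased signal marks ROR gamma inhibition. Fusion expression is induced by 700 uM copper sulfate for 20 hr.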
VP16 counter: inhibits Gal4-VP16 luciferase reporter, ROR gamma counter-screen. Drosophila S2 Gal4-VP16 UAS-luciferase, luminescence, 20 h. Potency, µM (series often up to 53.6 µM), inactives show at the top dose activity, negative = inhibition, most hits filed as inhibitors. 310,000 tested, 3.5% active. AID 2546;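 note: Gal4-VP16 expression switched on by copper sulfate through the metallothionein promoter; % is set by controls: 0 for no effect and ±100 for the full control effect; nearly all actives have a fitted effect of over 50% in size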
* = called active by the depositor; u = inconclusive; x = not tested or not shown; ! = not confirmed by another sample; [ ] = another dose, or the depositor's remark. Unless noted, calls come from the whole dose curve; as a rule, active = well fitted curve in the direction sought with a large enough effect; inconclusive = small, poorly fitted or top-dose-only effect, or another doubt; inactive = no such curve, though single readings can be large; an effect the other way counts as inactive or inconclusive. Potency is the fitted concentration of half-maximal effect.

SMILES	Epigenetic reg	PINK1 modulator	ClpP mod	Sfp inh	RORgamma inh	VP16 counter
COc1ccc(CCn2c(N)c(C#N)c3nc4ccccc4nc32)cc1OC	3.2%	0.6%	u	-1.6%	40.8%	12.2%
CC(=O)NNC(=S)Nc1cc(S(=O)(=O)N(C)C)ccc1C	-1.5%	-2.5%	1.2%	2.1%	-8.2%	1.8%
COCCNC(=O)C1CCN(Cc2cc3ccccc3n2Cc2ccc(C)cc2)CC1	-0.5%	-0.3%	-0.5%	x	x	x
OCCN(CCO)c1ccc2ccccc2c1	5.8%	-1.7%	3.9%	-29.2%	-2.1%	-0.5%
Cc1ccc(Cl)cc1N1CCN(C(=O)c2cccn2-c2nnc(N3CCCCC3)s2)CC1	-1.5%	3.2%	-1.9%	x	x	x
CCOc1ccc(C(=O)NC(=S)N(Cc2ccccc2)Cc2ccccc2)cc1	-1.1%	4.3%[38.3 µM]	0.9%	5.8%	0.282µM*	0.794µM*
Nc1nonc1-c1nc2ccccc2n1Cc1c(Cl)cccc1Cl	3.2%	u	-9.2%	x	x	x
C=Cc1ccc(Cn2c(C(=O)O)c(CNCc3ccccc3)c3ccc(C)cc32)cc1	2.2%	5.3%	-21.5%	x	x	x
C[C@@H](C(=O)Nc1nc(-c2ccccn2)cs1)N1C(=O)C2CCCCC2C1=O (stereo partly drawn)	1.4%	0.0%	1.1%	50.1µM*	12.6µM*	u
O=C(Nc1nc2ccccc2[nH]1)c1ccc(Br)o1	-0.1%	6.3%	x	15.9%	7.08µM*	u
Cc1cccc(NC(=S)NC2CC3CCCC(C2)N3Cc2ccco2)c1 (stereo not drawn)	9.1%	-1.1%	-1.2%	11.3%	11.2µM*	u
CCOC(=O)c1c(-c2ccc(F)cc2)cn2ccccc12	-1.7%	3.9%	10µM*	-18.0%	u	1.7%
NC[C@@H]1O[C@H](C23CC4CC(CC(C4)C2)C3)Cc2c1ccc(O)c2O	-1.2%	4.9%	-1.7%	50.1µM*!	u	u
Cc1nn(-c2ccccc2)c(OC(=O)c2ccc(Br)cc2)c1S(=O)(=O)c1ccccc1	0.8%	0.9%	-2.7%	x	x	x
CC(Oc1ccc(Cl)cc1Cl)C(=O)Nc1ccc2oc(-c3ccncc3)nc2c1 (stereo not drawn)	0.0%	6.5%	8.91µM*	u	-13.5%	-2.9%
O=C(NC(=S)Nc1nc(-c2ccc(Br)cc2)cs1)c1ccco1	-0.1%	13.0%	x	-3.0%	2.82µM*	8.3%
O=C(Cn1nc(-c2ccccc2)nc(Cc2ccccc2)c1=O)Nc1ccccc1	0.8%	-0.9%	-0.5%	x	x	x
O=S(=O)(CCSc1ccccn1)c1nc2ccccc2s1	-1.1%	u	-0.8%	-13.6%	12.6µM*	u
CCCCN(C)C(=O)CN1C(=O)c2cccnc2Oc2ccc(Cl)cc21	-1.2%	-0.5%	0.2%	x	x	x
CCOC(=O)c1ccccc1NC(=O)c1c(C)oc2ncnc(N3CCOCC3)c12	0.2%	-6.7%	-6.2%	x	x	x
COC(=O)c1cc(COc2ccc3ccc(=O)oc3c2)c(C)o1	-2.2%	3.9%	14.1µM*	13.4%	-1.9%	22.1%
COc1ccccc1-c1nn(CCC(=O)Nc2ccc(C)cc2)c2nc(C)cc(C)c12	-4.5%	-3.8%	3.3%	x	x	x
CCOCCCN1CN(Cc2ccco2)CNC1=S	1.1%	-0.3%	0.0%	39.8µM*	11.2µM*	-4.3%
COc1ccc2cc(-c3cc(C(=O)O)c4ccccc4n3)ccc2c1	0.8%	-1.7%	25.1µM*	8.9%	3.8%	-2.0%
COc1ccc(C2Nc3ccccc3C(=O)N2c2ccc(F)cc2)cc1COc1ccc(NC(C)=O)cc1 (stereo not drawn)	x	-0.3%	4.5%	x	x	x
SMILES	Epigenetic reg	PINK1 modulator	ClpP mod	Sfp inh	RORgamma inh	VP16 counter
COc1cc(C(=O)NCC(=O)N/N=C/c2ccccn2)cc(OC)c1OC	0.9%	-0.3%	x	44.7µM*	2.5%	1.9%
COc1ccccc1C1c2ccc3ccccc3c2Oc2ncn(CCN(C)C)c(=N)c21 (stereo not drawn)	x	-3.8%	x	-2.2%	10µM*	-27.0%
CC(C)Cn1cc(NC(=O)NCc2ccccc2Cl)c2ccccc2c1=O	-1.3%	-3.3%	3.5%	x	x	x
C1=Cc2ccccc2/C1=C\c1cccc(/C=C2\C=Cc3ccccc32)c1	x	0.1%	-0.4%	x	x	x
COc1cc(CN2C(=O)CC[C@@H]3CN(Cc4ccccn4)CC[C@@H]32)cc(OC)c1OC	x	1.6%	x	x	x	x
Cc1ccc(CNC(=O)C2CCCCN2S(=O)(=O)c2ccc(F)cc2)cc1 (stereo not drawn)	-4.8%	-0.8%	-2.6%	x	x	x
Cc1ccc(CN2CCN(Cc3c(C)nn(-c4ccc(F)cc4)c3C)CC2CCO)o1 (stereo not drawn)	-1.1%	0.6%	0.8%	12.9%	15.4%	5.4%
CN(C)c1ccc(C=O)c(Cl)c1	x	x	-4.2%	x	x	x
O=C(Cn1c(-c2cccs2)cc2cc(F)ccc21)N1CCCCC1	-1.2%	-0.1%	u	x	x	x
CCCn1nnc(NC(=O)c2ccc(Br)cc2)n1	-2.1%	1.3%[38.3 µM]	-2.1%	5.8%	0.0%	-11.3%
COc1ccc2o/c(=N\O)c(C(=O)Nc3ccccc3OC)cc2c1	-4.1%	-1.0%	-2.9%	50.1µM*	2.82µM*	u
CC(=O)NCCC(=O)Nc1cc(S(=O)(=O)Nc2ccc(Cl)cc2)ccc1N1CCCC1	x	-1.2%	x	79.4µM*	33.0%	-5.4%
COc1ccc(S(=O)(=O)N2CCCCCC2)cc1C(=O)N1CCCCC1	x	-1.2%	1.2%	-14.5%	1.41µM*	u
O=C(COc1c(Br)cc(Br)c2cccnc12)Nc1ccccc1F	1.2%	0.4%	-0.7%	-13.2%	u	20µM*
CC(C)C[C@H](NC(=O)c1[nH]cnc1C(=O)Nc1ccc(CNC(=O)OC(C)(C)C)cc1)C(=O)OC(C)(C)C	u	u	-16.8%	24.0%	3.16µM*	8.91µM*
Cc1ccc2c(/C=C/c3c[nH]c4ccccc34)ccnc2c1C	x	x	-10.9%	x	x	x
C1CSC2(N1)C1CC3CC(C1)CC2C3 (stereo not drawn)	-1.0%	2.8%	-1.8%	35.5µM*	-17.6%	-4.8%
Cc1ccc(C)c(CN2CCC3(CCC(CNC(=O)c4ccnn4C)O3)CC2)c1 (stereo not drawn)	x	1.4%	x	x	x	x
Cc1cc(C(F)(F)F)c2c(N)c(C(=O)Nc3c(Cl)cccc3Cl)sc2n1	0.0%	4.0%	-3.0%	x	x	x
CCc1ccc(NC(=O)CC2C(=O)N(c3ccc(Cl)cc3)C(=O)N2Cc2cccs2)cc1 (stereo not drawn)	2.7%	3.7%	1.0%	x	x	x
CSc1nc(SCC(=O)NC(c2ccccc2)c2ccccc2)c2c3c(sc2n1)CN(C)CC3	0.0%	9.8%[38.3 µM]	28.2µM*	-1.5%	-35.4%	u
